Consider seven sequences from PMC7862700, “An all-to-all approach to the identification of sequence-specific readers for epigenetic DNA modifications on cytosine”.

What all share (test): DAPPL (digital affinity profiling via proximity ligation, sequencing); 10 mM Tris-HCl pH 7.5, 50 mM NaCl, 1 mM DTT, 4% glycerol, room temperature, 30 min; GST-TFs on glutathione beads, 16-mer random dsDNA library, 0.1% formaldehyde crosslink after washing; high values mean tight binding
Common to all, as to conditions: protein: recombinant; tags: N-terminal GST; dsDNA, one strand shown

The target in one experiment is T1, FLI1 (Homo sapiens, UniProt Q01543 1-452).
T1 sequence: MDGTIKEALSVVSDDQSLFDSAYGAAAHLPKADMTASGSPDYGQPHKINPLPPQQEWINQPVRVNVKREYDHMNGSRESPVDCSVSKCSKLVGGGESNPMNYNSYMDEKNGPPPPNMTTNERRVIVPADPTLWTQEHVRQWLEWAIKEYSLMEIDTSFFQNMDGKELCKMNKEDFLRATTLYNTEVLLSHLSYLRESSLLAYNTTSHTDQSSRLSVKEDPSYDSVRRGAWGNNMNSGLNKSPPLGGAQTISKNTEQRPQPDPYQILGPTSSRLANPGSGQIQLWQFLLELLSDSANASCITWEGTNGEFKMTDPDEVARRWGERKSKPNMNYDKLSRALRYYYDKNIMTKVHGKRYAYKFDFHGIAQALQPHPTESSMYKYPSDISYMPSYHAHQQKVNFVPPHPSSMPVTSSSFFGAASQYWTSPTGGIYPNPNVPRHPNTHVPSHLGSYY
An outline of the steps: (§1)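 Binding signal is given per hexamer as its read frequency for a factor divided by its frequency in the tag-only sample. GST-fused human transcription factors were expressed in yeast, captured on glutathione beads, barcoded with DNA and pooled with that sample, then incubated with 200 nmole of a 16-mer random double-stranded DNA library in Tris/NaCl/DTT/glycerol buffer for 30 min at room temperature. The pools were then washed, crosslinked, proximity-ligated, amplified by PCR and sequenced on an Illumina NextSeq500.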

Another experiment has as its target T2, ELK1 (Homo sapiens, UniProt P19419 1-428).
T2 sequence: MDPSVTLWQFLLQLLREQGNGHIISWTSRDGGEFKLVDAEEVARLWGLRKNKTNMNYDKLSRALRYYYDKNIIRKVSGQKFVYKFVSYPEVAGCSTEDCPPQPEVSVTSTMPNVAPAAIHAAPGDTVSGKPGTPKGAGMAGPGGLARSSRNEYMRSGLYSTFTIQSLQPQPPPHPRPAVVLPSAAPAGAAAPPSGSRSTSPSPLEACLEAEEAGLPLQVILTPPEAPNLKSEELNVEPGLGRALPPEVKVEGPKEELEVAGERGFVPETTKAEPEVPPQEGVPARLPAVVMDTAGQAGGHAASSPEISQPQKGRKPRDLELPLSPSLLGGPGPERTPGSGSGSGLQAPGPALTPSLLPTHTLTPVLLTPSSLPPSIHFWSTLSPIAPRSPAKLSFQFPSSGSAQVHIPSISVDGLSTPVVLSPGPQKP
A digest of the protocol:
as §1

Another experiment deals with T3, GABPA (Homo sapiens, UniProt Q06546 1-454).
T3 sequence: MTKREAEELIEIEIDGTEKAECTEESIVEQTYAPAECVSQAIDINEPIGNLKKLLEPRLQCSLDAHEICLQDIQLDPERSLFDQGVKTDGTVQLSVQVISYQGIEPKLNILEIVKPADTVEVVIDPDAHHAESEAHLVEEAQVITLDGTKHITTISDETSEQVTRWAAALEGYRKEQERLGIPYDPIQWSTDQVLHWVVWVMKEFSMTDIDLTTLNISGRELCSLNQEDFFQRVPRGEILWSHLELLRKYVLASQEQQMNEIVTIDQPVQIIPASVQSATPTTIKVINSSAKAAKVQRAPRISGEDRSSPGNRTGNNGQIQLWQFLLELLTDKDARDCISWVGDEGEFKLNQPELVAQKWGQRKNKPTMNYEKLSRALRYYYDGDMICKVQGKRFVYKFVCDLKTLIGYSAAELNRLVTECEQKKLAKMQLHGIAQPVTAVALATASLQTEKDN
An outline of the steps:
as §1

Another experiment has as its target T4, ERG (Homo sapiens, UniProt P11308 1-479).
T4 sequence: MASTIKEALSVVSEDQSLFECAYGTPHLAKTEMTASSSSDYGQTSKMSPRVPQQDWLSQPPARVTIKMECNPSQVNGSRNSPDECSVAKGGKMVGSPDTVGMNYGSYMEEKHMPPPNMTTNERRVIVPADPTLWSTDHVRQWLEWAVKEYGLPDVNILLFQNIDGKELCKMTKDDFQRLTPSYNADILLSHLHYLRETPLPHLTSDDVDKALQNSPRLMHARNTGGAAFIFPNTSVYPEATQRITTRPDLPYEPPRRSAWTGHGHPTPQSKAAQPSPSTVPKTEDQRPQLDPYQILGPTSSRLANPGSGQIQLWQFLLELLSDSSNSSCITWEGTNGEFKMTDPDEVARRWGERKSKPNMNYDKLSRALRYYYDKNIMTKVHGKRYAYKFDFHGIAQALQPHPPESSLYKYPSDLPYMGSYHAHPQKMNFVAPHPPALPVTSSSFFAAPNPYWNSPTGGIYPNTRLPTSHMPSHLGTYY
An outline of the steps: as §1

The target in a further experiment is ELF1 (Homo sapiens, UniProt P32519 1-619). A digest of the protocol: as §1
A further experiment has as its target T5, EHF (Homo sapiens, UniProt Q9NZC4 1-300).
T5 sequence: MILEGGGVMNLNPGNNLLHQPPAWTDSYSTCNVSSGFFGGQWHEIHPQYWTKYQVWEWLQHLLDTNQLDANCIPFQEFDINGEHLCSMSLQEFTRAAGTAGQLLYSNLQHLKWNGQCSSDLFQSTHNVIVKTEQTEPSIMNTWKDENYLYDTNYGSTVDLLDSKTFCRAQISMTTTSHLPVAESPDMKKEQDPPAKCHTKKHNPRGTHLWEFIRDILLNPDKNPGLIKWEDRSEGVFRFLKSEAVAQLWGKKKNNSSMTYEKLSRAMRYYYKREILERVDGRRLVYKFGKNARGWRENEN
An outline of the steps:
as §1

Another experiment has as its target SPI1 (Homo sapiens, UniProt P17947 1-270). An outline of the steps: as §1
In another experiment the target is SPIB (Homo sapiens, UniProt Q01892 1-262). A digest of the protocol:
as §1

In another experiment the target is T6, ELK3 (Homo sapiens, UniProt P41970 1-407).
T6 sequence: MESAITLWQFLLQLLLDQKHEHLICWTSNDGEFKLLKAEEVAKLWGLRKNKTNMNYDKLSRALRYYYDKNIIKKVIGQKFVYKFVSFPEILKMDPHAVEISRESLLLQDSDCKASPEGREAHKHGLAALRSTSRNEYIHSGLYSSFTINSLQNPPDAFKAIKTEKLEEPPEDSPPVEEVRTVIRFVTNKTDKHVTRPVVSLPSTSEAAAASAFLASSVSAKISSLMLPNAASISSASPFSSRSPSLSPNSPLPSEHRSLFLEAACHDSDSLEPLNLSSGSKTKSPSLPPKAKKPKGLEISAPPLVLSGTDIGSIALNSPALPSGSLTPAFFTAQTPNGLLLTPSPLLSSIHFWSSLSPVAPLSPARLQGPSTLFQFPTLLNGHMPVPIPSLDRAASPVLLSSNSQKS
An outline of the steps: as §1

SPIB, sequence (Q01892 whole entry): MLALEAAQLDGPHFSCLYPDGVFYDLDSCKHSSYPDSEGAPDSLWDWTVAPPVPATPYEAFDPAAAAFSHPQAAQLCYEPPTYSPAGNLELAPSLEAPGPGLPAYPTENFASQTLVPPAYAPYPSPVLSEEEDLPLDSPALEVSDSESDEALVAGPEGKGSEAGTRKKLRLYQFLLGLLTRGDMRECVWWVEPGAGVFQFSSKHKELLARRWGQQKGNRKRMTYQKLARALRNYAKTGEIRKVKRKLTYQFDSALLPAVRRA
ELF1, sequence (P32519 whole entry): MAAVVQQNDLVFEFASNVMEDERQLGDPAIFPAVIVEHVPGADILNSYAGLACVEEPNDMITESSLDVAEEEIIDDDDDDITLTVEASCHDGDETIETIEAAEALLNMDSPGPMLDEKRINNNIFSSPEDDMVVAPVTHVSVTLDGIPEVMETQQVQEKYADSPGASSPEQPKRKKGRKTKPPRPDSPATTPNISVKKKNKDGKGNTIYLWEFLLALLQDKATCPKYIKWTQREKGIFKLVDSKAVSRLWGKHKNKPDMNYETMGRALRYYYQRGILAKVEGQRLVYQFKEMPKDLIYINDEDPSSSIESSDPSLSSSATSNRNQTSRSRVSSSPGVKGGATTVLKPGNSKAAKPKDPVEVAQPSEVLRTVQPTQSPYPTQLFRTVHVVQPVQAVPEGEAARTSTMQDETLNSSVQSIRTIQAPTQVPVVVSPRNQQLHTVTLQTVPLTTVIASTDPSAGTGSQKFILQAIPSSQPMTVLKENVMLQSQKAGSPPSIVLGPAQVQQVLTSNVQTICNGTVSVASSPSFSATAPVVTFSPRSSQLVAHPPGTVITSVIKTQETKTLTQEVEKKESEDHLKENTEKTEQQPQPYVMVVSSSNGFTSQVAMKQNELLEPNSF

As to TCCTAC, the binding signal was 1.48 fold enrichment (6-mer frequency, TF over GST control) in the experiment with FLI1; 1.46 fold enrichment (6-mer frequency, TF over GST control) with ELK1; 1.43 fold enrichment (6-mer frequency, TF over GST control) with GABPA; 1.42 fold enrichment (6-mer frequency, TF over GST control) in the experiment with ERG; 1.31 fold enrichment (6-mer frequency, TF over GST control) with ELF1; 1.45 fold enrichment (6-mer frequency, TF over GST control) with EHF. Besides, the binding signal was 1.52 fold enrichment (6-mer frequency, TF over GST control) in the experiment with SPI1; 1.65 fold enrichment (6-mer frequency, TF over GST control) in the experiment with SPIB; 1.56 fold enrichment (6-mer frequency, TF over GST control) with ELK3.
AACATC: the binding signal with FLI1 is 1.5 fold enrichment (6-mer frequency, TF over GST control); with ELK1, 1.35 fold enrichment (6-mer frequency, TF over GST control); in the experiment with GABPA it was 1.41 fold enrichment (6-mer frequency, TF over GST control); with ERG, 1.48 fold enrichment (6-mer frequency, TF over GST control); in the experiment with ELF1, 1.45 fold enrichment (6-mer frequency, TF over GST control); with EHF, 1.51 fold enrichment (6-mer frequency, TF over GST control). Also, the binding signal with SPI1 was 1.45 fold enrichment (6-mer frequency, TF over GST control); with SPIB, 1.37 fold enrichment (6-mer frequency, TF over GST control); with ELK3, 1.47 fold enrichment (6-mer frequency, TF over GST control).
As to AACTCC, the binding signal was 1.47 fold enrichment (6-mer frequency, TF over GST control) in the experiment with FLI1; 1.29 fold enrichment (6-mer frequency, TF over GST control) with ELK1; 1.39 fold enrichment (6-mer frequency, TF over GST control) in the experiment with GABPA; 1.32 fold enrichment (6-mer frequency, TF over GST control) with ERG; 1.35 fold enrichment (6-mer frequency, TF over GST control) in the experiment with ELF1; 1.3 fold enrichment (6-mer frequency, TF over GST control) with EHF. Moreover, the binding signal was 1.34 fold enrichment (6-mer frequency, TF over GST control) in the experiment with SPI1; 1.32 fold enrichment (6-mer frequency, TF over GST control) with SPIB; 1.38 fold enrichment (6-mer frequency, TF over GST control) with ELK3.
With AATTGA, the binding signal in the experiment with FLI1 is 1.18 fold enrichment (6-mer frequency, TF over GST control); with ELK1, 1.19 fold enrichment (6-mer frequency, TF over GST control); in the experiment with GABPA, 1.2 fold enrichment (6-mer frequency, TF over GST control); with ERG, 1.16 fold enrichment (6-mer frequency, TF over GST control); in the experiment with ELF1, 1.15 fold enrichment (6-mer frequency, TF over GST control); in the experiment with EHF, 1.25 fold enrichment (6-mer frequency, TF over GST control). The binding signal with SPI1 was 1.16 fold enrichment (6-mer frequency, TF over GST control); in the experiment with SPIB it was 1.2 fold enrichment (6-mer frequency, TF over GST control); with ELK3, 1.27 fold enrichment (6-mer frequency, TF over GST control).
As for ATATAG, the binding signal with FLI1 is 1.15 fold enrichment (6-mer frequency, TF over GST control); in the experiment with ELK1 it was 1.17 fold enrichment (6-mer frequency, TF over GST control); in the experiment with GABPA it was 1.29 fold enrichment (6-mer frequency, TF over GST control); in the experiment with ERG it was 1.19 fold enrichment (6-mer frequency, TF over GST control); with ELF1, 1.17 fold enrichment (6-mer frequency, TF over GST control); with EHF, 1.22 fold enrichment (6-mer frequency, TF over GST control). For the same sequence, the binding signal is 1.2 fold enrichment (6-mer frequency, TF over GST control) with SPI1; 1.2 fold enrichment (6-mer frequency, TF over GST control) in the experiment with SPIB; 1.23 fold enrichment (6-mer frequency, TF over GST control) in the experiment with ELK3.
On to TCTGCC, for which the binding signal in the experiment with FLI1 was 1.49 fold enrichment (6-mer frequency, TF over GST control); with ELK1, 1.36 fold enrichment (6-mer frequency, TF over GST control); in the experiment with GABPA, 1.51 fold enrichment (6-mer frequency, TF over GST control); with ERG it was 1.49 fold enrichment (6-mer frequency, TF over GST control); with ELF1, 1.54 fold enrichment (6-mer frequency, TF over GST control); with EHF, 1.37 fold enrichment (6-mer frequency, TF over GST control). Also, the binding signal with SPI1 was 1.37 fold enrichment (6-mer frequency, TF over GST control); with SPIB, 1.32 fold enrichment (6-mer frequency, TF over GST control); in the experiment with ELK3 it was 1.18 fold enrichment (6-mer frequency, TF over GST control).
For ACTGCT, the binding signal with FLI1 is 1.44 fold enrichment (6-mer frequency, TF over GST control); in the experiment with ELK1, 1.45 fold enrichment (6-mer frequency, TF over GST control); with GABPA, 1.29 fold enrichment (6-mer frequency, TF over GST control); with ERG, 1.29 fold enrichment (6-mer frequency, TF over GST control); in the experiment with ELF1 it was 1.35 fold enrichment (6-mer frequency, TF over GST control); in the experiment with EHF, 1.41 fold enrichment (6-mer frequency, TF over GST control). Moreover, the binding signal with SPI1 was 1.46 fold enrichment (6-mer frequency, TF over GST control); with SPIB, 1.36 fold enrichment (6-mer frequency, TF over GST control); in the experiment with ELK3, 1.26 fold enrichment (6-mer frequency, TF over GST control).
